Source: PubChem BioAssay (NCATS)
Records with an inconclusive call do not appear. Activity calls are given as the source filed them. Calls come from the whole dose curve; as a rule, active = well fitted curve in the direction sought with a large enough effect; inconclusive = small, poorly fitted or top-dose-only effect, or another doubt; inactive = no such curve, though single readings can be large; an effect the other way counts as inactive or inconclusive.

Key:
[1] = qHTS of pediatric cancer cell lines to identify multiple opportunities for drug repurposing: Primary screen for MG 63 (6-TG R) cells (AID 1347105); note: nearly all actives have a fitted effect of over 50% in size; for activity change, negative = cytotoxic: % is set by controls: 0 for no effect and ±100 for the full control effect
Outline: (§1)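 Cells seeded at 500-1,000 cells/well in growth media, rested 5 hours at 37 degrees C, 5% CO2, then dosed; MIPE compounds at 11-point (from 0.78 nM) and NPC at 8-point (from 0.59 nM) final concentrations. Viability by CellTiter-Glo luminescence after 48 hours.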

[2] = qHTS of pediatric cancer cell lines to identify multiple opportunities for drug repurposing: Primary screen for control Hh wild type fibroblast cells (AID 1347106); note: nearly all actives have a fitted effect of over 55% in size;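 for activity change, negative = cytotoxic: series mostly up to about 46 µM; % is set by controls: 0 for no effect and ±100 for the full control effect; a drop in luminescence marks cytotoxicity and a rise apparent proliferation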
Outline: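 Viability after 48 h compound treatment at 37C, 500-1,000 cells/well, read as ATP luminescence with CellTiter-Glo. Primary screens used 11-point (MIPE, 0.78 nM-46 µM) or 8-point (NPC, 0.59 nM-46 µM) final concentrations; follow-up screens used 11-point dilutions.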

[3] = qHTS of pediatric cancer cell lines to identify multiple opportunities for drug repurposing: Primary screen for Rh30 cells (AID 1347107); note: nearly all actives have a fitted effect of over 75% in size; for activity change, negative = cytotoxic: series mostly up to about 46 µM; % is set by controls: 0 for no effect and ±100 for the full control effect
Outline: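 Cells (500-1,000/well) in growth media were settled 5 h at 37 degrees C, then given compounds for 48 h. Viability was read as CellTiter-Glo luminescence. Primary runs used MIPE at 11 points (0.78 nM-46 µM) and NPC at 8 points (0.59 nM-46 µM); follow-ups used 11 points.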

[4] = qHTS of pediatric cancer cell lines to identify multiple opportunities for drug repurposing: Primary screen for Rh41 cells (AID 1347108); note: nearly all actives have a fitted effect of over 70% in size;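 for activity change, negative = cytotoxic: series mostly up to about 46 µM; luminescence drop marks cytotoxic hits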
Outline: as §1
Potency is the fitted concentration of half-maximal effect.

CCCCOc1ccc(C(=O)Nc2ccc(F)cc2F)cc1
inactive: Potency [1] | Potency [2] | Potency [3] | Potency [4]

CN(N=O)C(=O)N[C@H]1C(O)OC(CO)[C@@H](O)[C@H]1O (stereo not given in full)
inactive: Potency [1] | Potency [2] | Potency [3] | Potency [4]

CC(=O)N[C@@H]1[C@H](O[C@@H]2c3ccc(c(Cl)c3)Oc3cc4cc(c3O[C@H]3O[C@H](CO)[C@@H](O)[C@H](O)[C@H]3NC(=O)CCCCCCCC(C)C)Oc3ccc(cc3Cl)C[C@H]3NC(=O)[C@H](N)c5ccc(O)c(c5)Oc5cc(O)cc(c5)[C@H](NC3=O)C(=O)N[C@H]4C(=O)N[C@H]3C(=O)N[C@@H]2C(=O)N[C@@H](C(=O)O)c2cc(O)cc(O[C@H]4O[C@H](CO)[C@@H](O)[C@H](O)[C@H]4O)c2-c2cc3ccc2O)O[C@H](CO)[C@@H](O)[C@@H]1O
inactive: Potency [1] | Potency [2] | Potency [3] | Potency [4]

Cc1ccc(O)c(C(CCN(C(C)C)C(C)C)c2ccccc2)c1 (stereo not given)
inactive: Potency [1] | Potency [2] | Potency [3] | Potency [4]

CCCCCCCCCCCCCCCC(=O)OC[C@@H](NC(=O)C(Cl)Cl)[C@H](O)c1ccc([N+](=O)[O-])cc1
inactive: Potency [1] | Potency [2] | Potency [3] | Potency [4]

C[C@@H]1C(=O)O[C@H]2CC34[C@H]5C[C@@H](C(C)(C)C)C36[C@H](OC(=O)[C@@H]6O)O[C@@]4(C(=O)O5)[C@]21O (stereo not given in full)
inactive: Potency [1] | Potency [2] | Potency [3] | Potency [4]

CN1[C@H]2CC(OC(=O)[C@@H](CO)c3ccccc3)C[C@H]1[C@H]1O[C@H]12 (stereo not given in full)
inactive: Potency [1] | Potency [2] | Potency [3] | Potency [4]

CC(C)N(CC[C@H](c1ccccc1)c1cc(CO)ccc1O)C(C)C
inactive: Potency [1] | Potency [2] | Potency [3] | Potency [4]

CC(C)(C)[N+]([O-])=Cc1ccc(S(=O)(=O)O)cc1S(=O)(=O)O
inactive: Potency [1] | Potency [2] | Potency [3] | Potency [4]

CCN(C(=O)c1c(O)c2c(Cl)cccc2n(C)c1=O)c1ccccc1
inactive: Potency [1] | Potency [2] | Potency [3] | Potency [4]

C[C@H](CCC(=O)O)[C@H]1CC[C@H]2[C@@H]3[C@H](O)C[C@@H]4C[C@H](O)CC[C@]4(C)[C@@H]3CC[C@]12C
inactive: Potency [1] | Potency [2] | Potency [3] | Potency [4]

OCc1ccccc1O[C@@H]1O[C@H](CO)[C@H](O)[C@H](O)[C@H]1O
inactive: Potency [1] | Potency [2] | Potency [3] | Potency [4]

c1cc(CN2CCCNCCNCCCNCC2)ccc1CN1CCCNCCNCCCNCC1
inactive: Potency [1] | Potency [2] | Potency [3] | Potency [4]

N#CC(=C(O)c1ccc(Cl)cc1Cl)c1nc2cc(Cl)ccc2c(=O)[nH]1
inactive: Potency [1] | Potency [2] | Potency [3] | Potency [4]

C[C@@H]1CC[C@@]2(OC1)OC1CC3C4CC=C5CC(O)CCC5(C)C4CCC3(C)C1[C@@H]2C (stereo not given in full)
inactive: Potency [1] | Potency [2] | Potency [3] | Potency [4]

CCCCCCCCCCCC(CC1OC(=O)C1CCCCCC)OC(=O)C(CC(C)C)NC=O (stereo not given)
inactive: Potency [1] | Potency [2] | Potency [3] | Potency [4]

C[C@@H](NCc1cc2ccccc2[nH]1)c1cccc2ccccc12
inactive: Potency [1] | Potency [2] | Potency [3] | Potency [4]

OCC(O)C(O)C(O)CO (stereo not given)
inactive: Potency [1] | Potency [2] | Potency [3] | Potency [4]

COC(=O)[C@@H]1CC2=CC(=O)CC[C@]2(C)[C@@]23O[C@@H]2C[C@@]2(C)[C@H](CC[C@@]24CCC(=O)O4)[C@@H]13
inactive: Potency [1] | Potency [2] | Potency [3] | Potency [4]

CCCCCCCN(CC)CCCC(O)c1ccc(NS(C)(=O)=O)cc1 (stereo not given)
inactive: Potency [1] | Potency [2] | Potency [3] | Potency [4]

CCC[C@H]1C[C@H](C(=O)N[C@@H]([C@@H]2O[C@@H](SC)[C@@H](O)[C@@H](O)[C@@H]2O)[C@H](C)Cl)N(C)C1
inactive: Potency [1] | Potency [2] | Potency [3] | Potency [4]

CC(=O)C1=C(O)C=C2Oc3c(C(C)=O)c(O)c(C)c(O)c3C2(C)C1=O (stereo not given)
inactive: Potency [1] | Potency [2] | Potency [3] | Potency [4]

NC(=O)c1cccc(-c2cccc(OC(=O)NC3CCCCC3)c2)c1
inactive: Potency [1] | Potency [2] | Potency [3] | Potency [4]

O=C(O)C(=O)Nc1cccc(C2=NN=N[N]2)c1
inactive: Potency [1] | Potency [2] | Potency [3] | Potency [4]

O=C1NC(O)CCN1[C@@H]1O[C@H](CO)[C@H](O)[C@H]1O (stereo not given in full)
inactive: Potency [1] | Potency [2] | Potency [3] | Potency [4]

CC(=O)NC(CS)C(=O)O (stereo not given)
inactive: Potency [1] | Potency [2] | Potency [3] | Potency [4]

C[C@@H]1[C@H](C)CC[C@]2(C(=O)O)CC[C@]3(C)C(=CC[C@@H]4[C@@]5(C)C[C@@H](O)[C@H](O)[C@@](C)(CO)[C@H]5CC[C@]43C)[C@@H]12
inactive: Potency [1] | Potency [2] | Potency [3] | Potency [4]

C=CC1=C(C(=O)O)N2C(=O)[C@@H](NC(=O)C(=NO)c3csc(N)n3)[C@H]2SC1
inactive: Potency [1] | Potency [2] | Potency [3] | Potency [4]

C[C@H](CCC(=O)O)[C@H]1CCC2C3C[C@H](O)[C@@H]4C[C@H](O)CC[C@]4(C)C3CC[C@@]21C (stereo not given in full)
inactive: Potency [1] | Potency [2] | Potency [3] | Potency [4]

Cn1cc(C[C@@H](N)C(=O)O)c2ccccc21
inactive: Potency [1] | Potency [2] | Potency [3] | Potency [4]

NC(=NCCCCCCN=C(N)N=C(N)Nc1ccc(Cl)cc1)N=C(N)Nc1ccc(Cl)cc1
active: Potency [1] 14.8 µM | Potency [2] 8.33 µM | Potency [3] 4.69 µM | Potency [4] 7.43 µM

C[C@]12CCC(=O)C=C1[C@@H]1CC1[C@H]1[C@H]3[C@@H]4C[C@H]4[C@@]4(CCC(=O)O4)[C@@]3(C)CC[C@H]12 (stereo not given in full)
inactive: Potency [1] | Potency [2] | Potency [3] | Potency [4]

c1coc(CNc2ncnc3nc[nH]c23)c1
inactive: Potency [1] | Potency [2] | Potency [3] | Potency [4]

O=C(O)CCCCCC(=O)NN=C1CCCC1
inactive: Potency [1] | Potency [2] | Potency [3] | Potency [4]

O=C(c1ccc(F)cc1)N1CCC[C@H](c2nc(-c3ccc(F)cc3)no2)C1
inactive: Potency [1] | Potency [2] | Potency [3] | Potency [4]

CC[C@H]1OC(=O)[C@H](C)[C@@H](O[C@H]2C[C@@](C)(OC)[C@@H](O)[C@H](C)O2)[C@H](C)[C@@H](O[C@@H]2O[C@H](C)C[C@H](N(C)C)[C@@H]2O)[C@](C)(OC)C[C@@H](C)C(=O)[C@H](C)[C@@H](O)[C@]1(C)O
inactive: Potency [1] | Potency [2] | Potency [3] | Potency [4]

Cc1cc(O)c2c(c1)C(=O)c1cccc(O)c1C2=O
inactive: Potency [1] | Potency [2] | Potency [3] | Potency [4]

CON=C(C(=O)N[C@@H]1C(=O)N2C(C(=O)O)=C(Cn3ccc(=N)n3CCO)CS[C@H]12)c1csc(N)n1
inactive: Potency [1] | Potency [2] | Potency [3] | Potency [4]

C=C1C(=O)O[C@H]2[C@@H]1CCC(C)=CCC[C@@]1(C)O[C@@H]21
inactive: Potency [2]
active: Potency [1] 9.35 µM | Potency [3] 18.7 µM | Potency [4] 11.8 µM

Oc1cc2c(cc1O)C1c3ccc(O)c(O)c3OCC1(O)C2 (stereo not given)
inactive: Potency [1] | Potency [2] | Potency [3] | Potency [4]

C=C(C)[C@@H]1CC[C@]2(C)CC[C@]3(C)[C@H](CC[C@@H]4[C@@]5(C)CC[C@H](O)C(C)(C)[C@H]5CC[C@]43C)[C@@H]12
inactive: Potency [1] | Potency [2] | Potency [3] | Potency [4]

CCN1CCN(C(=O)N[C@H](C(=O)N[C@@H]2C(=O)N3C(C(=O)O)=C(CSc4nnnn4C)CS[C@@H]23)c2ccc(O)cc2)C(=O)C1=O
inactive: activity change, negative = cytotoxic [1] 4.31% [at 9.22 µM] | activity change, negative = cytotoxic [2] -2.3% [at 9.22 µM] | activity change, negative = cytotoxic [3] 26.1% [at 9.22 µM] | activity change, negative = cytotoxic [4] 38.6% [at 9.22 µM]

C=C1CCC2[C@](C)(CO)C(O)CC[C@]2(C)C1CC=C1C(=O)OCC1O (stereo not given in full)
inactive: Potency [1] | Potency [2] | Potency [3] | Potency [4]

C[C@](Cc1c[nH]c2ccccc12)(NC(=O)OC1C2CC3CC(C2)CC1C3)C(=O)NC[C@H](NC(=O)CCC(=O)O)c1ccccc1 (stereo not given in full)
inactive: Potency [1] | Potency [2] | Potency [3] | Potency [4]

OC[C@@H](O)[C@@H](O)[C@H](O)[C@@H](O)CO
inactive: Potency [1] | Potency [2] | Potency [3] | Potency [4]

COc1ccnc2[nH]cc(C(=O)C(=O)N3CCN(C(=O)c4ccccc4)C[C@@H]3C)c12
inactive: Potency [1] | Potency [2] | Potency [3] | Potency [4]

NC1=N[C@H]2[C@H](CS[C@H]2CCCCC(=O)O)N1
inactive: Potency [1] | Potency [2] | Potency [3] | Potency [4]

CC(=O)OCC(=O)[C@@]12N=C(C)O[C@H]1C[C@H]1[C@@H]3CCC4=CC(=O)C=C[C@]4(C)[C@@H]3[C@@H](O)C[C@@]12C
inactive: Potency [1] | Potency [2] | Potency [3] | Potency [4]

Nc1nc(=O)n([C@H]2CSC(CO)O2)cc1F (stereo not given in full)
inactive: Potency [1] | Potency [2] | Potency [3] | Potency [4]

CC(C)OC(=O)[C@H](C)N[P@](=O)(OC[C@H]1O[C@@H](n2ccc(=O)[nH]c2=O)[C@](C)(F)[C@H]1O)Oc1ccccc1
inactive: Potency [1] | Potency [2] | Potency [3] | Potency [4]
